# Bioassay records from PubChem BioAssay.
# BLM inh: qHTS Assay for Inhibitors of Bloom's syndrome helicase (BLM). RecQ-like DNA helicase BLM (Homo sapiens), P54132. recombinant BLM DNA unwinding, fluorescence dequenching. Potency, µM (highest dose often 56.1 µM), actives largely listed as inhibitors. 350,000 tested, 0.2% active; also: nearly all actives have a fitted effect of over 35% in size
# PI5P4K alpha inh: qHTS for Inhibitors of phosphatidylinositol 5-phosphate 4-kinase (PI5P4K); Phosphatidylinositol 5-phosphate 4-kinase type-2 alpha (Homo sapiens), P48426; PI5P4Kalpha enzyme, ADP-Glo luminescence, 60 min; active compounds read low; max response, %; 330,000 tested, 1.2% active; AID 652105, 2013; active = max response of -50% or lower; inconclusive = between -30% and -50%; inactive = -30% or higher; also: value at the top dose of about 77 µM
#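 Luminescence from ADP-Glo served as readout of PI5P4Kalpha activity in a qHTS format. Reaction: enzyme, substrate, compound, ATP at 5 microM final, 60 min at RT.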
# FEN1 inh: qHTS Assay for the Inhibitors of Human Flap endonuclease 1 (FEN1); P39748; Recombinant FEN1 flap cleavage, fluorescence, 15 min; Potency, µM (series often up to 114 µM), most hits filed as inhibitors; 390,000 tested, 0.35% active; AID 588795, 2011; also: nearly all actives have a fitted effect of over 65% in size
#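 Concentration–response screening of FEN1 (10 nM): 15 min compound preincubation at room temperature, reaction started with 50 nM substrate and read at 0 and 15 min. Corrected, normalized data were fitted by a four-parameter Hill equation.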
# RECQ1 inh-1: qHTS Assay for Inhibitors of RecQ-Like Dna Helicase 1 (RECQ1); RECQ1 DNA unwinding, red fluorescence kinetic read; Potency, µM (top dose mostly 57.3 µM), usual class: inhibitors; 240,000 tested, 0.54% active; also: nearly all actives have a fitted effect of over 30% in size
#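 50 nM RECQ1T1 preincubated 15 min with compound in Tris pH 8.0 buffer with MgCl2, DTT, Tween-20 and 2.5 ug/ml poly(dI-dC); started with 200 nM TAMRA/BHQ-2 forked duplex and 2 mM ATP. Unwinding read as fluorescence (525/598 nm), two reads 2 h apart.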
# WRN inhibitor: qHTS for Inhibitors of WRN Helicase; WRN helicase unwinding, fluorescent forked duplex, kinetic; Potency, µM (top dose mostly 114 µM), actives largely listed as inhibitors; 360,000 tested, 0.46% active; AID 651768, 2012; also: nearly all actives have a fitted effect of over 55% in size
#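 Primary qHTS, 1536-well format. 20 nM WRN + compound, 15 min RT; start with 100 nM forked fluorophore/quencher duplex, 2 mM ATP (final); kinetic read ex 525/em 598 nm.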
# APE1 inh: qHTS Assay for Inhibitors of the Human Apurinic/apyrimidinic Endonuclease 1 (APE1) | DNA repair nuclease/redox regulator APEX1 (Homo sapiens), P27695 | recombinant APE1, TAMRA/BHQ-2 abasic DNA cleavage fluorescence | Potency, µM (top dose mostly 65.8 µM), most hits filed as inhibitors | 350,000 tested, 0.35% active | AID 2517, 2012; also: nearly all actives have a fitted effect of over 55% in size
#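 Activity was derived from the fluorescence gain between first and third kinetic reads (60 s intervals, ex 525/em 598 nm) after 50 nM THF-abasic TAMRA/BHQ-2 duplex was added to 0.75 nM APE1 preincubated 15 min with compound.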
# RECQ1 inh conf: Confirmation qHTS Assay for Inhibitors of RecQ-Like Dna Helicase 1 (RECQ1) | shares compounds with RECQ1 inh-1 | RECQ1 helicase DNA unwinding, fluorescence | Potency, µM (highest dose often 229 µM), most hits filed as inhibitors | 610 tested, 28% active; also: nearly all actives have a fitted effect of over 45% in size
# ADP FP counter: Counterscreen for RECQ1 Inhibitors: ADP Fluorescence Polarization Displacement Assay; 530 tested, 27% active; ADP fluorescence polarization displacement counterscreen; Potency, µM (doses to about 228 µM), most hits filed as inhibitors; shares compounds with RECQ1 inh-1; also: nearly all actives have a fitted effect of over 45% in size
# RECQ1 inh-2: Confirmation qHTS Assay for Inhibitors of RecQ-Like Dna Helicase 1 (RECQ1) - Round 2 Cherry Picks; 1,100 tested, 15% active; shares compounds with RECQ1 inh-1; Potency, µM (titrated, usually from 119 µM), hits mostly inhibitors; recombinant RECQ1 DNA unwinding, red fluorescence; also: nearly all actives have a fitted effect of over 50% in size
# A number is an active result; – = inactive; ? = inconclusive; · = no result shown; [ ] = remark or other dose. The list is not random: actives were taken first. Their share in the collection is about 1.5%. Unless noted, calls follow the shape of the dose curve; as a rule, active = well fitted curve in the direction sought with a large enough effect; inconclusive = small, poorly fitted or top-dose-only effect, or another doubt; inactive = no such curve, though single readings can be large; an effect the other way counts as inactive or inconclusive.
SMILES,BLM inh,PI5P4K alpha inh,FEN1 inh,RECQ1 inh-1,WRN inhibitor,APE1 inh,RECQ1 inh-2,others
COc1ccc(N(C(=O)c2ccc(C)cc2)S(=O)(=O)c2ccc(Cl)cc2)cc1,–,·,–,·,·,·,·,
COC(=O)CC1=NN(c2ccc(OC)cc2)C(=O)/C1=C\c1ccc(Cl)cc1,–,–,–,–,–,–,·,
O=C1CC(=O)CC(c2ccccc2Cl)C1,–,–,–,?,–,–,–,
Nc1ccccc1Oc1ccccc1,–,·,·,–,·,–,·,
CSc1nnc(-c2ccco2)c(-c2ccco2)n1,?,?,–,?,?,?,–,
C=CCn1c(C)cc(C(=O)Cn2ncc(Cl)c(Cl)c2=O)c1C,–,-72,–,10µM,?,?,–,
CCOc1ccc(C2C(=O)N(C3CCCCCC3)CC(=O)N2Cc2ccc(F)cc2)cc1OC (configuration not stated),–,·,–,·,·,·,·,
CCN1CCN(c2cc(C)c3cc(NC(=O)c4ccc(OC)c(OC)c4)ccc3n2)CC1,–,–,?,22.4µM,–,–,?,
CCOC(=O)c1sc2nc3c(SCC(=O)O)cc(C(=O)c4ccccc4O)cn3c(=O)c2c1C,–,–,?,–,–,?,·,
O=C1NC(=Nc2ccc3ccccc3c2)S/C1=C/c1ccco1,17.8µM,-55.4,–,?,–[11.6 µM],?,?,
Cc1ccc(NC(=O)c2ccc(OCc3c(C)noc3C)cc2)cc1,–,·,·,–,·,–,·,RECQ1 inh conf=–;ADP FP counter=50.1µM
CCc1c(C)nc(Nc2nc(C)c3ccc(OC)cc3n2)[nH]c1=O,–,·,–,–,–,–,·,
CCCCCCOC1(c2ccccc2)OC(=O)c2ccccc21 (configuration not stated),–,–,–,40µM,–,–,–,
CN1CCN(c2ccc(-c3cc(O)c4ncccc4c3)cc2)CC1,·,·,·,·,·,–,·,
COc1cccc2c1C(=O)c1c(O)c3c(c(O)c1C2=O)C[C@](O)(C(=O)CO)C[C@H]3O[C@@H]1C[C@H](N)[C@H](O)[C@H](C)O1,?,·,·,8.9µM,·,11µM,·,RECQ1 inh conf=63µM;ADP FP counter=1.1µM
COc1ccc(/C=N/NC(=O)c2nn(-c3ccccc3)c(=O)c3c(N)scc23)cc1,–,·,–,25.1µM,–,?,·,RECQ1 inh conf=–;ADP FP counter=?
O=C1N/C(=N\S(=O)(=O)Cc2ccccc2)S/C1=C/c1cc([N+](=O)[O-])ccc1O,–,?,–,–,–,–,·,RECQ1 inh conf=–;ADP FP counter=–
Cc1ccc(NC(=O)c2cc(S(=O)(=O)NCCc3ccccc3)ccc2F)cc1Cl,–,–,–,?,–,–,–,
O=C(NCc1n[nH]c(=S)n1-c1cccc(C(F)(F)F)c1)c1ccc(S(=O)(=O)N2CCCC2)cc1,–,–,–,–,–,–,·,RECQ1 inh conf=–;ADP FP counter=–
Cn1c(CO)cnc1S(=O)(=O)Cc1ccc(Cl)cc1,–,–,–,?,–,–,–,
COc1ccc(Cn2cccc(NC(=O)Nc3cccc(OC)c3)c2=O)cc1,–,–,–,?,–,–,–,
CCN(CC)C(=O)c1c(NC(=O)c2cccc(C)c2)sc2c1CCC(C)C2 (configuration not stated),–,·,–,·,·,·,·,
O=C1N/C(=N\S(=O)(=O)c2ccccc2)S/C1=C\c1cc([N+](=O)[O-])ccc1O,–,–,?,·,–,–,·,
CCCc1nc2oc(C(=O)OCC)c(N)c2c2c1COC(C)(C)C2,–,–,–,?,–,?,–,
Cc1ccc(C(=O)CSc2nnnn2Cc2ccccc2)cc1C,–,–,–,?,–,–,–,
SMILES,BLM inh,PI5P4K alpha inh,FEN1 inh,RECQ1 inh-1,WRN inhibitor,APE1 inh,RECQ1 inh-2,others
Cc1cccc(N=C2NC(=O)/C(=C/C=C/c3ccco3)S2)c1,?,-67.0,?,35.5µM,?,?,?,
CCn1cc(C(=O)NCC(C)C)c(=O)c2cc(F)c(N3CCN(C)CC3)cc21,–,–,–,–,–,–,·,
O=C(O)CCC(=O)Nc1nc2nc(-c3ccccc3)cc(-c3ccccc3)n2n1,–,–,–,–,–,–,·,RECQ1 inh conf=35µM;ADP FP counter=?
COC(=O)/C=C/c1ccc2c(c1)S(=O)(=O)N(C1CCCC1)[C@H]2CC(=O)OC,·,·,–,·,·,·,·,
CCOC(=O)/C(=C/C=C1\Sc2cc(OCC)c(OCC)cc2N1CC)C(C)=O,–,–,?,10µM,–,?,·,RECQ1 inh conf=?;ADP FP counter=45µM
COc1cc(/C=C2\Oc3cc(O)ccc3C2=O)ccc1O,–,-61,?,?,?,–,79µM,
NS(=O)(=O)c1ccc(NC(=O)N2c3ccccc3Sc3ccccc32)cc1,–,·,–,–,–,?,·,
Cc1cccc(NC(=O)c2ccc(OCc3c(C)noc3C)cc2)c1,·,–,–,·,–,–,·,
CCc1ccc(N=C2NC(=O)/C(=C/c3cc(OC)c(OC)c(OC)c3)S2)cc1,–,–,–,·,–,–,·,
